Screening results (PubChem BioAssay)
NPC1 prom act: activators of NPC1 promoter. Huh7 NPC1 promoter luciferase reporter, 24 h. Potency, µM (doses to about 9.22 µM), hits mostly activators. 320,000 tested, 2.4% active; note: nearly all actives have a fitted effect of over 60% in size
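Luciferase expression driven by the NPC1 promoter was measured in stably transfected Huh7 cells after a 24 h compound incubation, using a luciferase reagent and a luminescence read.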
SMN2 splice enh: increases expression of the SMN2 splice variant | HEK293 SMN2-luciferase splicing reporter, luminescence, 30-36 h | Potency, µM (series often up to 46.1 µM), actives largely listed as activators | 210,000 tested, 2.8% active; note: nearly all actives have a fitted effect of over 55% in size
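qHTS luciferase splicing reporter: luminescence rises when SMN2 exon 7 is included in transfected HEK293 cells. Compound exposure lasted 30-36 h at 37C, with 4.5 mM final sodium butyrate as control, followed by a ONE-Glo read.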
Rab9 prom act: activates the Rab9 promoter | Huh7 Rab9 promoter-luciferase reporter, luminescence, 24 h | 320,000 tested, 2.8% active | Potency, µM (titrated, usually from 9.22 µM), usual class: activators; note: nearly all actives have a fitted effect of over 60% in size
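Cells were plated at 1500 per well in reduced-serum medium with 10% FBS and left 2 h. Compound in DMSO was then added for 24 h at 37 °C. Reporter signal was read by luminescence after 10 min with luciferase detection reagent.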
ELG1 genotoxic: induces genotoxicity in HEK293T cells with luciferase-tagged ELG1; HEK293T ELG1-luciferase reporter, luminescence, 16 h; Potency, µM (titrated, usually from 46 µM), usual class: activators; 330,000 tested, 1.3% active; note: nearly all actives have a fitted effect of over 60% in size
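Luminescence read-out: rising ELG1-luciferase signal, reflecting elevated ELG1 protein under genetic stress, flags genotoxic compounds. Cells were treated for 16 hr at 37 °C before ONE-Glo detection.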
ELG1 DNA repair: blocks ELG1-dependent DNA repair in HEK293T cells. HEK293T ELG1-luciferase reporter, luminescence, 16 h; DNA damage induced by 5-fluorouridine. Potency, µM (top dose mostly 46.1 µM), most hits filed as inhibitors. 330,000 tested, 2.3% active. AID 504467; note: nearly all actives have a fitted effect of over 55% in size
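Cells (2,000 per well) received 5-fluorouridine plus test compound or DMSO and were incubated 16 hr at 37 °C, 5% CO2. Luciferase activity was read by luminescence 30 min after ONE-Glo addition; signal suppression marked inhibition of damage-induced ELG1 function.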
FLuc modulator: firefly luciferase modulation, counter-screen for miR-21 project; 360,000 tested, 6.9% active; purified FLuc, Km substrates, luminescence inhibition; P08659; Potency, µM (doses to about 57.5 µM), most hits filed as inhibitors; AID 588342; note: nearly all actives have a fitted effect of over 55% in size
Target sequence (P08659 whole entry, looked up): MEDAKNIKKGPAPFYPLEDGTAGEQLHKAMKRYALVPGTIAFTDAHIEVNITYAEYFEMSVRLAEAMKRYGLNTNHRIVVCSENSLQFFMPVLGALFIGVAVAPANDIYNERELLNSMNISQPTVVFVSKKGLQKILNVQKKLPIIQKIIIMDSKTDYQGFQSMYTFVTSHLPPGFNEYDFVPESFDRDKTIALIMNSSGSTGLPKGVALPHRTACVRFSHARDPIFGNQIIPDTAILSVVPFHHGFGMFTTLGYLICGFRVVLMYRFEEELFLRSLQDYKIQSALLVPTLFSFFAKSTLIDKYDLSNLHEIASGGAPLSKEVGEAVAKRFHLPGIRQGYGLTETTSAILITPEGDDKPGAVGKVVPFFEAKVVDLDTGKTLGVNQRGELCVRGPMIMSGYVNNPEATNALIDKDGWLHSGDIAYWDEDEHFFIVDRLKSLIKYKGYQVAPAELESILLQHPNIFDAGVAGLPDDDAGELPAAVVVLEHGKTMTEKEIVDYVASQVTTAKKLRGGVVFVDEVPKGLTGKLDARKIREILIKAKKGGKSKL
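Biochemical qHTS of compounds, final roughly 60 µM downward over six points, against 10 nM purified firefly luciferase using Km concentrations of substrates (10 uM D-luciferin, 10 uM ATP) in Tris acetate pH 7.5 buffer; luminescence output.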
Each line names hits and unclear results; the compound was inactive in the other large screens. The list is not random: actives were taken first. Their share in the collection is about 9.3%. Calls come from the whole dose curve; as a rule, active = well fitted curve in the direction sought with a large enough effect; inconclusive = small, poorly fitted or top-dose-only effect, or another doubt; inactive = no such curve, though single readings can be large; an effect the other way counts as inactive or inconclusive.

Cc1cccc(C(=O)O/N=C2\CCCc3ccccc32)c1	NPC1 prom act inconclusive, ELG1 DNA repair inconclusive, FLuc modulator 0.67µM
Cc1ccc(-c2nc3sc4c(c3c(=O)n2N)CCCC4)cc1	NPC1 prom act 1.26µM, SMN2 splice enh 11.2µM, Rab9 prom act 0.631µM, ELG1 genotoxic inconclusive, ELG1 DNA repair inconclusive, FLuc modulator 2.13µM
Cn1cccc1C(=O)C(=O)Nc1ccc(F)c(F)c1	NPC1 prom act 2µM, SMN2 splice enh 11µM, Rab9 prom act 1.3µM, ELG1 genotoxic inconclusive, ELG1 DNA repair inconclusive, FLuc modulator 11µM
Cc1cccc(N2CCN(C(=O)CNC(=O)c3cccc([N+](=O)[O-])c3)CC2)c1C	ELG1 DNA repair 18µM (no result: SMN2 splice enh)
O=C(O/N=C1\CCCc2ccccc21)C1CC1	FLuc modulator inconclusive
Cc1cc(Cl)nc(Cl)c1C(=O)N1CCOCC1	none
Cc1cc(C)cc(Nc2ncnc3c2nc2n3CCCC2)c1	none (no result: NPC1 prom act, SMN2 splice enh, Rab9 prom act, ELG1 genotoxic, ELG1 DNA repair)
C/C(=N/Nc1nc(C)c(C)s1)c1cccc([N+](=O)[O-])c1	NPC1 prom act inconclusive, Rab9 prom act inconclusive, ELG1 genotoxic inconclusive, FLuc modulator 12µM (no result: SMN2 splice enh)
COc1ccc(-c2noc(-c3cccs3)n2)cc1OC	NPC1 prom act 1.26µM, Rab9 prom act 1.58µM, ELG1 genotoxic inconclusive, ELG1 DNA repair inconclusive, FLuc modulator 2.39µM (no result: SMN2 splice enh)
CCn1c(C(=O)N2CCC(C(=O)NCCCSC3CCCCC3)CC2)cc2sccc21	ELG1 DNA repair 21µM
Cc1ccc(/C=C2\SC(=O)N(CCC(=O)N3CCN(C)CC3)C2=O)cc1	NPC1 prom act inconclusive, ELG1 genotoxic inconclusive, ELG1 DNA repair inconclusive, FLuc modulator 13µM (no result: SMN2 splice enh)
COc1cc(C=O)ccc1OCc1ccncc1	FLuc modulator inconclusive (no result: SMN2 splice enh)
Cc1sc2nc(-c3cccnc3)nc(Cl)c2c1-c1ccccc1	NPC1 prom act inconclusive, SMN2 splice enh inconclusive, ELG1 DNA repair inconclusive, FLuc modulator 17µM
Cc1cccc(N2CCN(C(=O)CNC(=O)Cc3ccccc3)CC2)c1C	ELG1 DNA repair inconclusive (no result: NPC1 prom act, SMN2 splice enh, Rab9 prom act, FLuc modulator)
CCOC(=O)N1CCN(C(=O)CN(c2ccc(C)cc2C)S(=O)(=O)c2ccccc2)CC1	none (no result: NPC1 prom act, Rab9 prom act, ELG1 genotoxic, ELG1 DNA repair)
COc1ccc(-c2cn(Cc3ccc(C(N)=O)cc3)c(-c3ccncc3)n2)cc1	NPC1 prom act 3.2µM, Rab9 prom act 2.5µM, ELG1 genotoxic inconclusive, ELG1 DNA repair inconclusive, FLuc modulator 2.4µM (no result: SMN2 splice enh)
Cc1cccc(N2CCN(c3ccc4cc(S(=O)(=O)N5CCCCC5)ccc4n3)CC2)c1C	ELG1 DNA repair inconclusive (no result: SMN2 splice enh)
C=CCSc1nnc2c(n1)[nH]c1c(C)cccc12	NPC1 prom act 3.5µM, Rab9 prom act inconclusive, ELG1 genotoxic inconclusive, ELG1 DNA repair inconclusive, FLuc modulator 9.5µM
Cc1ccc2c(c1)CCCN2CC(=O)Nc1cccc(S(=O)(=O)N2CCCC2)c1	none (no result: SMN2 splice enh)
O=C(CSCC(=O)N1CCCCC1)Nc1nc(-c2cccs2)cs1	ELG1 DNA repair inconclusive
COc1ccc(Cn2c(=O)sc3ccccc3c2=O)cc1	none
CCc1ccc(OCC(=O)N/N=C\c2ccco2)c([N+](=O)[O-])c1	ELG1 DNA repair inconclusive, FLuc modulator 10.7µM
COc1ccc(C(=O)O/N=C(\N)c2ccncc2)cc1OC	ELG1 DNA repair inconclusive
O=C(NCCc1ccc(Cl)cc1)C1(c2cccs2)CCOCC1	none (no result: NPC1 prom act, SMN2 splice enh, Rab9 prom act, ELG1 genotoxic, ELG1 DNA repair)
CC(=O)N1CCC2(CC1)C/C(=N\NC(=S)Nc1ccc(C)cc1)c1cc(O)ccc1O2	FLuc modulator inconclusive
COC(=O)COc1cccc(NC(=O)C(c2ccccc2)c2ccccc2)c1	none (no result: SMN2 splice enh)
Cc1csc(NC(=O)c2cccs2)n1	NPC1 prom act inconclusive, SMN2 splice enh 11µM, Rab9 prom act inconclusive, ELG1 genotoxic inconclusive, ELG1 DNA repair inconclusive, FLuc modulator inconclusive
COc1cn(-c2ccccc2)nc1C(=O)Nc1ccc(C)cc1	NPC1 prom act inconclusive, Rab9 prom act inconclusive, ELG1 DNA repair inconclusive, FLuc modulator 8.5µM (no result: SMN2 splice enh)
COc1ccc(OC(=O)c2cc3ccccc3o2)cc1	FLuc modulator 0.536µM
Cn1cccc1C(=O)C(=O)Nc1cccc(Cl)c1Cl	SMN2 splice enh 25µM, ELG1 genotoxic inconclusive, ELG1 DNA repair inconclusive, FLuc modulator 2.4µM
O=C(c1ccc(COc2ccc(F)cc2)o1)n1cccn1	FLuc modulator 24µM
C=C(C)CN(CC)C(=O)CCc1nnc(CCCc2ccccc2)o1	NPC1 prom act 3.5µM, Rab9 prom act 3.2µM, ELG1 genotoxic inconclusive, ELG1 DNA repair inconclusive, FLuc modulator 12µM (no result: SMN2 splice enh)
COc1ccc(C(=O)N(Cc2ccc(N(C)C)cc2)Cc2ccco2)cc1Cl	FLuc modulator inconclusive (no result: NPC1 prom act, Rab9 prom act, ELG1 genotoxic, ELG1 DNA repair)
Cn1c2ccccc2c(=O)c2cc(C#Cc3ccccn3)ccc21	NPC1 prom act 2.5µM, Rab9 prom act 5µM, ELG1 genotoxic inconclusive, ELG1 DNA repair inconclusive, FLuc modulator 3µM (no result: SMN2 splice enh)
O=C1C(c2ccnc3ccccc23)=C(O)c2ccccc21	NPC1 prom act 2.51µM, SMN2 splice enh 0.398µM, Rab9 prom act inconclusive, ELG1 genotoxic inconclusive, ELG1 DNA repair inconclusive, FLuc modulator 0.107µM
Cc1cc2ncn(S(=O)(=O)c3ccc(S(=O)(=O)N4CCOCC4)cc3)c2cc1C	none
O=C(O)c1ccc(N/N=C2/CCCc3ccccc32)cc1	NPC1 prom act 3.2µM, Rab9 prom act 2.5µM, ELG1 genotoxic inconclusive, ELG1 DNA repair inconclusive, FLuc modulator 9.5µM (no result: SMN2 splice enh)
CN1C(=O)c2ccc(NC(=O)CCS(=O)(=O)c3ccccc3)cc2C1=O	none
CSc1nnc(NC(=O)C23CC4CC(CC(C4)C2)C3)s1	NPC1 prom act inconclusive, Rab9 prom act inconclusive, ELG1 DNA repair inconclusive, FLuc modulator 24µM (no result: SMN2 splice enh)
Nc1[nH]c(N=NC(=O)c2ccccc2O)c2ccccc12	NPC1 prom act 2.8µM, SMN2 splice enh 11µM, Rab9 prom act 2µM, ELG1 genotoxic 15µM, ELG1 DNA repair inconclusive, FLuc modulator 8.5µM
COc1ccc(CCNC(=O)C(=O)NCC2OCCN2S(=O)(=O)c2ccc(C)cc2)cc1 (centres undefined)	none (no result: SMN2 splice enh)
